Rows were chosen to be rich in hits. Some 3.5% of all compounds tested hit in one or more screens of this group.
Anthrax LF prot: Bacillus anthracis LF protease inhibitors, primary screen, biochemical, multiplex microsphere, MLPCN library | Lethal factor (Bacillus anthracis), P15917 | multiplex microsphere protease cleavage assay | inhibition, % at 10 µM | 360,000 compounds, 0.12% hits | AID 588501, 2011; further: plate controls were buffer without enzyme for full effect and enzyme alone for no effect
Target sequence (P15917 whole entry, looked up): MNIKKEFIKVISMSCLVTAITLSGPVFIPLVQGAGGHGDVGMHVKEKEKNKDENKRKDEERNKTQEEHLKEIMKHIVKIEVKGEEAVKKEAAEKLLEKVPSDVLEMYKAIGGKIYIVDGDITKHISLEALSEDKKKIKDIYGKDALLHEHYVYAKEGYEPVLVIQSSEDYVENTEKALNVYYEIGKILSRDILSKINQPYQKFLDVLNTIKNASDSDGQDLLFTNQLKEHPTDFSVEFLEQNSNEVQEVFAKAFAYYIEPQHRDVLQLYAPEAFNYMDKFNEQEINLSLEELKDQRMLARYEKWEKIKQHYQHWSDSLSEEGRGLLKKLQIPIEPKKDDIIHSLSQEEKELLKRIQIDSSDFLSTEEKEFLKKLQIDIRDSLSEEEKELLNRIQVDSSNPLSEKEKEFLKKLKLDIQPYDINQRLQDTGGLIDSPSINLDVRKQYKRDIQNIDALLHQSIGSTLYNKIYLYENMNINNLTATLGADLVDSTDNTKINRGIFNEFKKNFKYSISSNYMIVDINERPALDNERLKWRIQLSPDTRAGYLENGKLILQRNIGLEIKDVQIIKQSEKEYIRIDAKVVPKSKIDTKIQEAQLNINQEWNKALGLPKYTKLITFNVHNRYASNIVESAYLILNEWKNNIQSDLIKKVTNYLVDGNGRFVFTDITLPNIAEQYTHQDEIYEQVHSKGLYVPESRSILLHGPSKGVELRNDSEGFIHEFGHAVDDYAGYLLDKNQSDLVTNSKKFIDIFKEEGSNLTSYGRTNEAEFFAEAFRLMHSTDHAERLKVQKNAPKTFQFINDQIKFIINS
BH1578 lux ind: inducers of Vibrio cholerae quorum light production without autoinducers, primary screen, BH1578 luxS cqsA deficient, single point; activation, % at 18.7 µM; 350,000 compounds, 0.16% hits; V. cholerae BH1578 lux reporter, luminescence, 6 h; AID 588436, 2011; in the data active means activation mostly above about 9.7%, no sharp cut-off; inconclusive means no clear call, values can overlap the other calls; inactive means mostly below about 3.7%
BoNT-A LC inh2: BoNT/A light chain protease inhibitors, primary screen, biochemical, flow cytometry, MLPCN library. Botulinum neurotoxin type A light chain protease (Clostridium botulinum A str. ATCC 3502). multiplex microsphere protease substrate cleavage. inhibition, % at 10 µM. 360,000 compounds, 0.17% hits. AID 588499, 2011; further: plate controls were buffer without enzyme for full effect and enzyme alone for no effect
Bead autofluor: flagged as autofluorescent in microsphere protease counterscreen; AID 624483; compound autofluorescence counterscreen, microsphere flow cytometry; hits give high values; fluorescence intensity (no concentration beside the values); 360,000 compounds, 3.1% hits; in the data active means fluorescence intensity above about 16000; inconclusive means no clear call, values can overlap the other calls
BoNT-F LC inh: BoNT/F light chain protease inhibitors, primary screen, biochemical, flow cytometry, MLPCN library; inhibition, % at 10 µM; Multiplex microsphere protease cleavage assay; 360,000 compounds, 0.22% hits; in the data active means inhibition above about 35%, passing the limit was not always enough; inconclusive means no clear call, values can overlap the other calls; further: plate controls were buffer without enzyme for full effect and enzyme alone for no effect
Active calls of the source: *; i = inactive; ? = inconclusive; · = no result given. Unless noted, no stated cut-off is given here; in the data, active means inhibition above about 30%; inconclusive means no clear call, values can overlap the other calls; inactive means below that.

SMILES	Anthrax LF prot	BH1578 lux ind	BoNT-A LC inh2	Bead autofluor	BoNT-F LC inh
c1ccc(-c2cnc(-c3cccnc3)o2)cc1	-1	-1	0	2852	-9
CCOC(=O)c1c(NC(=S)Nc2ccccc2)sc2c1CCN(CC)C2	31*	-1	18	9132	2
O=S(=O)(Cc1ccccc1)N1CCCCC1	-6	i	1	3305	-8
Cc1ccc(C(CCNC(C)c2cccs2)c2ccco2)cc1 (stereo not drawn)	-17	0	0	4723	?
Cc1nc2ccccc2n1/N=C/c1cccnc1	-4	i	-3	24451*	-3
CC(C(=O)O)n1c2ccccc2c2cnn(C)c(=O)c21 (stereo not drawn)	-8	i	2	3527	-8
COC(=O)[C@@H](Cc1c[nH]c2ccccc12)NC(=O)CNC(=O)c1ccccc1OC	15	-1	-5	3771	2
Cc1[nH]nc(SCC(=O)N(C)c2ccccc2)c1[N+](=O)[O-]	-3	i	-1	4618	1
CCN(CC)c1ccc(/C=N/c2sc3c(c2C#N)C2CCN3CC2)c(O)c1	14	i	18	22519*	24
Clc1ccccc1OCCn1ccnc1	2	0	0	20725*	3
COC(=O)c1ccccc1NC(=O)c1cc(-c2ccco2)on1	0	0	0	4529	-2
CCOC(=O)N1CCN(C(=O)c2ccc(NS(C)(=O)=O)cc2)CC1	-3	i	0	16339*	1
CC(=O)Nc1ccc(OC(=O)N2CCCC2)cc1	-1	i	1	3820	-17
Cc1ccc(C(C(=O)NC2CCCCC2)N(Cc2ccccc2)C(=O)Cc2c[nH]c3ccccc23)o1 (stereo not drawn)	-3	-1	0	2243	-2
COC(=O)c1[nH]c2cccc(OC)c2c1NC(=O)CN1CCOCC1	2	5	-1	2909	-4
COC(=O)C1CCN(C(=O)COC(=O)c2cc(-c3cccs3)nn2-c2ccccc2)CC1	1	i	0	4790	-5
CS(=O)(=O)N1CCC(C(=O)Nc2cccc(Cl)c2Cl)CC1	·	0	·	·	·
Cc1ccc(CC(=O)NCc2ccc(Cl)cc2)cc1	0	i	0	2569	-2
CCOc1ccccc1NC(=O)Nc1c(C)n(-c2ccccc2)c(=O)n1C	-5	0	3	20830*	2
COc1cc(C)c(Cl)cc1S(=O)(=O)NCCN1CCOCC1	-3	0	-3	23984*	-2
COc1ccc(-n2c(N)c(C(=O)NCc3ccco3)sc2=S)cc1	-1	·	0	3970	1
O=C(O)CN1C(=O)/C(=C\c2cc([N+](=O)[O-])ccc2OCc2ccccc2Cl)SC1=S	32*	0	3	3527	20
COCCNS(=O)(=O)c1ccc2c(c1)C(=O)c1cc(S(=O)(=O)NCCOC)ccc1-2	-3	-5	1	16158*	1
COc1ccc(-c2[nH]ncc2Oc2ccccc2OC)c(O)c1	-6	i	-4	24038*	-8
COc1ccc(C2Nc3ccccc3C(=O)N2C2CCCCC2)cc1 (stereo not drawn)	1	0	-1	4409	-4
SMILES	Anthrax LF prot	BH1578 lux ind	BoNT-A LC inh2	Bead autofluor	BoNT-F LC inh
CCOc1cc(C2C(C(=O)N3CCCCC3)=C(C)NC3=C2C(=O)CC(C)(C)C3)ccc1O (stereo not drawn)	-3	i	-1	23188*	-4
CC(C)(C)c1ccc(SCCc2ccccn2)cc1	-3	i	?	4099	?
CCCN(CCC)C(=S)NC(=O)c1ccc(Cl)cc1Cl	2	-2	1	21981*	3
CC1(C)Cc2c(sc3nc(-c4cccs4)n(N)c(=O)c23)CO1	0	-1	?	21380*	6
C=CCn1cc(C(=O)NCCOC)c(=O)c2cc(S(=O)(=O)N(CC)CC)ccc21	-4	i	0	16280*	0
CN1C(=O)C(Cc2cnc[nH]2)NC1=S (stereo not drawn)	-22	-1	3	3498	11
COc1cc(SC)ccc1C(=O)NCCOc1c(C)cc(C)cc1C	-2	0	0	20169*	-1
O=C(O)CCCN1C(=O)C(=O)/C(=C(/O)c2ccccc2)C1/C=C/c1ccccc1 (stereo not drawn)	-10	-1	0	4306	-1
CCC(=NCCCN(CC)CC)c1c(O)n(C2CCCCC2)c(=O)[nH]c1=O	0	i	-3	25763*	-3
COc1ccccc1N1C(C)=CC(=C(C#N)c2nc3ccccc3s2)C=C1C	28	-3	57*	3142	25
COc1ccc(C(=O)C[n+]2cc(-c3ccc(OC)cc3)n3c2CCCC3)cc1	-2	-1	1	3984	3
O=C(O)C1CC=CCC1C(=O)N1CCN(c2nc(-c3ccccc3)c3ccccc3n2)CC1 (stereo not drawn)	0	-1	4	2600	-10
COc1ccc(C(=O)Nc2ccccc2C(=O)NCCCn2ccnc2)cc1	-1	0	0	2182	0
Cc1ccc(-c2nc3sc4c(N)ncnc4c3c3c2CCCC3)cc1	-2	i	0	22379*	1
C/C(CC(C)C)=N/Nc1ccc([N+](=O)[O-])cc1[N+](=O)[O-]	·	i	·	·	·
CCCSc1ccc([C@@H]2[C@H]3C(=O)N(CC)C(=O)[C@H]3[C@]3(C(=O)OC)CCCCN23)cc1	1	i	-7	22612*	22
Fc1ccc(Br)cc1C1C=C(c2ccc(Br)cc2)Nc2ncnn21 (stereo not drawn)	-1	-1	-5	22136*	-7
O=S(=O)(c1cccc2nsnc12)N1CCc2ccccc2C1	-4	0	?	21361*	7
CCOC(=O)N1CCN(C(=O)CCCn2c(=S)[nH]c3ccccc3c2=O)CC1	-2	1	0	3846	7
O=C(NCc1ccccc1)C1CCCN(C(=O)c2ccc(F)cc2)C1 (stereo not drawn)	2	i	0	6129	-3
CCN(CC)S(=O)(=O)c1cccc(S(=O)(=O)c2cccc(S(=O)(=O)N(CC)CC)c2)c1	-5	i	?	22967*	0
Cn1c(=O)[nH]c(=O)c2c1nc(N1CCCCCC1)n2CCSc1nc2ccccc2o1	-11	0	-2	6988	-1
Cc1ccc(O)c(C(=O)c2coc(=N)c(C(=O)NC(C)C)c2)c1	-4	1	?	20781*	0
COc1ccc(/C=C(/NC(=O)c2ccccc2)C(=O)N2CCOCC2)cc1OC	6	0	2	3648	-10
Cn1c(=O)oc2cc(S(=O)(=O)N3CCN(c4cccc(Cl)c4)CC3)ccc21	0	i	2	22890*	1
CCOc1ccc(S(=O)(=O)n2cc(-c3ccc(F)cc3)c(N)n2)cc1	1	0	2	23064*	0
Brc1cc2c(cc1C1Nc3ccccc3C3C=CCC31)OCO2 (stereo not drawn)	-1	0	0	2442	0
Cc1cccc(N(C(=O)Nc2ccccc2)C2=NCC(C)S2)c1 (stereo not drawn)	-3	0	-1	6603	-19
CC(=O)CCC(=O)N1CCC(n2nccc2NC(=O)c2ccccc2C)CC1	0	i	-2	4572	4
O=C(CCn1c(SCC(=O)NCc2ccco2)nc2ccccc2c1=O)NCCc1ccccc1	-3	0	?	22374*	2

Assay outcomes as filed in PubChem.
